Data from PubChem BioAssay.
The source made the active and inactive calls. Unless noted, how the calls were made is not given here.

Columns and labels:
[1] = test system: Wnt5a (protein binding on small-molecule microarray); assay: Wnt5a binders on small-molecule microarray, primary screen, biophysical, 635/667 nm fluorescence (AID 1142); settings: 635 nm fluorescence, higher = more signal;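 further: fluorescence read at 667 nm with signal to noise per printed feature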
[2] = cell viability in Huh7 cells, primary screen, cytotoxicity control for HCV replication inhibitor project, CellTiter-Glo luminescence, basal, 48 h (AID 1143); settings: Huh7 HCV replicon, higher = more signal, called active from +8 up or from −8 down;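 further: Huh7 hepatoma cells carrying a hepatitis C replication reporter with no stimulus; test concentration not given here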
[3] = P. aeruginosa biofilm formation inhibitors, primary screen, PAO1 strain, BacTiter-Glo luminescence, LB-PBS (AID 1144); settings: 12 h, higher = more signal
[4] = CREB reporter modulators without forskolin, primary screen, cell-based, PC12, CRE-LacZ reporter, unstimulated (AID 1145); settings: no forskolin, luminescence, 4.5 h, higher = more signal, called active from +8 up or from −8 down
[5] = CREB reporter modulators under forskolin, primary screen, cell-based, PC12, CRE-LacZ reporter, forskolin-stimulated (AID 1146); settings: luminescence, 4.5 h, higher = more signal, called active from +8 up or from −8 down;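 further: PC12 cells with 6xCRE LacZ reporter stimulated by forskolin 10 µM; beta-galactosidase reporter signal reflecting CREB driven transcription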
[6] = molecular target: Streptavidin (Streptomyces avidinii) (UniProt P22629); assay: streptavidin binders on small-molecule microarray, primary screen, artefact control for SMM compound annotation, biophysical, 635/667 nm fluorescence (AID 1147); settings: streptavidin binding, higher = more signal;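 further: signal reflects streptavidin binding to arrayed compounds as a control protein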
Sequence of Streptavidin (Streptomyces avidinii) (P22629 whole entry, looked up): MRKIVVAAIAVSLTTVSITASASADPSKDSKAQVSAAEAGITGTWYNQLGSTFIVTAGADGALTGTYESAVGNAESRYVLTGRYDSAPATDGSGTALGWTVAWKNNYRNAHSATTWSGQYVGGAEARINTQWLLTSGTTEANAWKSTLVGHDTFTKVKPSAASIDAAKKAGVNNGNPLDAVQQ

[7] = small-molecule binders of probe aInhba, primary screen, biochemical, small-molecule microarray, 635/667 nm fluorescence (AID 1148); settings: higher = more signal;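 further: score merges 667nm spot fluorescence with signal-to-noise for antibody binding to printed compounds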
Torsin-1A (Homo sapiens) [8] = molecular target: Torsin-1A (Homo sapiens) (UniProt O14656); assay: torsin A binders from cell lysate, primary screen, small-molecule microarray, wild-type, 635/667 nm (AID 1149); settings: COS7 hTOR1A-WT lysate, 635 nm fluorescence, higher = more signal
Sequence of Torsin-1A (Homo sapiens) (O14656 whole entry, looked up): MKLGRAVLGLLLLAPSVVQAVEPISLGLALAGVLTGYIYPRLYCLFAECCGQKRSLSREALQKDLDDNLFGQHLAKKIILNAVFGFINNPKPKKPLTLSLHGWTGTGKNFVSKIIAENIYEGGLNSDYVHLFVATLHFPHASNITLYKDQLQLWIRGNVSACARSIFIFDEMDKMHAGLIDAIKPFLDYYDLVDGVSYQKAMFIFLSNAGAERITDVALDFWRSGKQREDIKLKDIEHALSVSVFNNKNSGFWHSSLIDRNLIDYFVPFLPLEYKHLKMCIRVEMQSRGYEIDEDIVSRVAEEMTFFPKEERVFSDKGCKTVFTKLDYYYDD

Torsin-1A (Homo sapiens) [9] = molecular target: Torsin-1A (Homo sapiens) (UniProt O14656); assay: small-molecule binders of mutant TOR1A in lysate, primary screen, cell lysate, small-molecule microarray, COS7 lysate, 635/667 nm fluorescence (AID 1150); settings: COS7 hTOR1A mutant lysate, 635 nm fluorescence, higher = more signal;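 further: score pools 667 nm emission and signal to noise measuring lysate protein binding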
[10] = test system: Sonic hedgehog protein (Shh); assay: small-molecule binders of Shh protein, primary screen, biochemical, small-molecule microarray, 635/667 nm fluorescence (AID 1151); settings: small-molecule microarray binding, 635 nm fluorescence; higher = more signal;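 further: Shh protein binding to compounds spotted on small-molecule microarray slides; score combines spot fluorescence intensity with signal-to-noise across triplicate slides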
[11] = E. coli DRC41 culture turbidity changes, primary screen, E. coli filamentation inducer project, strain DRC41, OD650, 48 h (AID 1152);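 further: E. coli MC1000 strain DRC41 lacking acrAB efflux pump and sulA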; settings: E. coli DRC41 (acrAB sulA), higher = more signal, called active from +8 up or from −8 down
[12] = small-molecule binders of probe aLefty1, primary screen, biochemical, small-molecule microarray, 635/667 nm fluorescence (AID 1153); settings: higher = more signal;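 further: score merges spot fluorescence with signal-to-noise ratio from the scanned slide images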
[13] = PSAC antagonists in infected red cells, primary screen, cell-based, P. falciparum Indochina, OD700, 1 h (AID 1154); settings: P. falciparum Indochina infected RBC osmotic lysis, higher = more signal, called active from +8 up or from −8 down
[14] = PSAC antagonists in infected red cells, primary screen, cell-based, P. falciparum Indochina, OD700, 2 h (AID 1155);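 further: lysis reports solute entry through the parasite surface anion channel PSAC; channel blockers reduce lysis of infected cells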; settings: P. falciparum Indochina infected erythrocytes, osmotic lysis OD700; higher = more signal, called active from +8 up or from −8 down
[15] = osmotic lysis modulators in infected erythrocytes, primary screen, PSAC antagonist project, cell-based, P. falciparum Indochina, OD700, 3 h (AID 1156); settings: higher = more signal, called active from +8 up or from −8 down
[16] = PSAC antagonists in infected red cells, primary screen, cell-based, P. falciparum Indochina, OD700, 18 h (AID 1157); settings: P. falciparum Indochina infected erythrocytes, osmotic lysis OD700, 18 h; higher = more signal, called active from +8 up or from −8 down
[17] = modulators of S6 phosphorylation in cells, primary screen, cell-based, A549, cytoblot, luminescence, serum-stimulated (AID 1158); settings: A549 phospho-S6 cytoblot, 5 h, higher = more signal;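 further: serum-stimulated A549 lung adenocarcinoma cells; signal is phosphorylated S6 detected by cytoblot immunostaining with HRP secondary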
[18] = molecular target: NADPH oxidase 2 (Homo sapiens) (UniProt P04839); assay: NOX2-dependent H2O2 signal modulators, primary screen, NOX inhibitor project, cell-based, HEK293-NOX2, PMA-stimulated, Amplex Red fluorescence (AID 1159); settings: 45 min, higher = more signal, called active from +8 up or from −8 down; further: test concentration not given here
Sequence of NADPH oxidase 2 (Homo sapiens) (P04839 whole entry, looked up): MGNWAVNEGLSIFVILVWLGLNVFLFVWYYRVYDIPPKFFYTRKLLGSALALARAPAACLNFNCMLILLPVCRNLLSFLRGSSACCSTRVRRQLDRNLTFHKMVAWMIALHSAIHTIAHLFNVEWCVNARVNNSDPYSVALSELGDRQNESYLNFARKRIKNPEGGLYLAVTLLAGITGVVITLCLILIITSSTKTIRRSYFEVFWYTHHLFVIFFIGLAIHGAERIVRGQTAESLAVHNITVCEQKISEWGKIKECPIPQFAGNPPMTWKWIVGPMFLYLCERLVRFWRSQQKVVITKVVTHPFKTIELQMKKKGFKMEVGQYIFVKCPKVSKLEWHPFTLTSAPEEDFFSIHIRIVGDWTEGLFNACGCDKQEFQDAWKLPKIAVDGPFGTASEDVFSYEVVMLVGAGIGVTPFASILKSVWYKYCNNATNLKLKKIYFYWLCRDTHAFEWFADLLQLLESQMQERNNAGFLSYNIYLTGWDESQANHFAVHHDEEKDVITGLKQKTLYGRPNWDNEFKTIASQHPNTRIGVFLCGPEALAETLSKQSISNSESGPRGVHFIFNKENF

[19] = molecular target: NADPH oxidase 4 (Homo sapiens) (UniProt Q9NPH5); assay: NOX4-dependent H2O2 signal modulators, primary screen, NOX inhibitor project, cell-based, HEK293-NOX4, tetracycline-induced, Amplex Red fluorescence (AID 1160); settings: 45 min, higher = more signal, called active from +8 up or from −8 down
Sequence of NADPH oxidase 4 (Homo sapiens) (Q9NPH5 whole entry, looked up): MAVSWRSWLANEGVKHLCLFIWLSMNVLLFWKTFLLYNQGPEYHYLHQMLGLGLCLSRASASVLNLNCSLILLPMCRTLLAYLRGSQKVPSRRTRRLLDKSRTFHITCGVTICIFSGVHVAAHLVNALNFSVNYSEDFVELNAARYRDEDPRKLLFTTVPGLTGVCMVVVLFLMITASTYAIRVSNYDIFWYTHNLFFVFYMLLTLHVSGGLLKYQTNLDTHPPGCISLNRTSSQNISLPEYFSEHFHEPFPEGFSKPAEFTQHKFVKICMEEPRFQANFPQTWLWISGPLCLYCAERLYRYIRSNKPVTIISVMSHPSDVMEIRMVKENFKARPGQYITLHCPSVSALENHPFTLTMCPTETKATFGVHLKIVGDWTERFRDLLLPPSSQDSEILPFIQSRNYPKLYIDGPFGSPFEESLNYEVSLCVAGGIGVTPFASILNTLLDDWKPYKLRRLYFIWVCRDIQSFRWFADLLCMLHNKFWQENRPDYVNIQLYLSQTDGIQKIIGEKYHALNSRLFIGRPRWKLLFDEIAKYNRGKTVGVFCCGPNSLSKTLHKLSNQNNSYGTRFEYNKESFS

[20] = molecular target: NADPH oxidase 5 (Homo sapiens) (UniProt Q96PH1); assay: NOX5-dependent H2O2 signal modulators, primary screen, NOX inhibitor project, cell-based, HEK293-NOX5, Amplex Red fluorescence (AID 1161); settings: HEK293-NOX5, ionomycin, 45 min, higher = more signal
Sequence of NADPH oxidase 5 (Homo sapiens) (Q96PH1 whole entry, looked up): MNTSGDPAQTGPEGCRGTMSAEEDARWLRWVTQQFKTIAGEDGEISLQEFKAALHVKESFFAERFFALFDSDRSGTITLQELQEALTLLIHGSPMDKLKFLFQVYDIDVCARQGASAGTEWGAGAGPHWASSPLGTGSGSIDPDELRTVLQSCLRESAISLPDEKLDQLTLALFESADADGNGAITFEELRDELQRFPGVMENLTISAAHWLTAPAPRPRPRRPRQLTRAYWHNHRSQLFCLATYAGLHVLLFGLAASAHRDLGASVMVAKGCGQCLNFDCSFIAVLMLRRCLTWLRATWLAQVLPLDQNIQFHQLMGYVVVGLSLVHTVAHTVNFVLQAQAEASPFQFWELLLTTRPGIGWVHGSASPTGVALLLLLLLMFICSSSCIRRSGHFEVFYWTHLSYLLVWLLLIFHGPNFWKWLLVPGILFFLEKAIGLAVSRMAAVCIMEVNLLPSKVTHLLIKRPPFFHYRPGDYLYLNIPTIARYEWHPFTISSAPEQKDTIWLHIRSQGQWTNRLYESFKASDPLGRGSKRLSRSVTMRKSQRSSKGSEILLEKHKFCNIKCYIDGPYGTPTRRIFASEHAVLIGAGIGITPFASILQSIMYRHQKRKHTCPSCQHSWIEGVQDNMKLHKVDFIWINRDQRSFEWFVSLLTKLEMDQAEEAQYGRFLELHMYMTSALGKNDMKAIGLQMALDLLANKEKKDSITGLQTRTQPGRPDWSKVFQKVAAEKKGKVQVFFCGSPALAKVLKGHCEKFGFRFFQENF

Compound	composite z-score [1]	z-score [2]	z-score [3]	z-score [4]	z-score [5]	composite z-score [6]	composite z-score [7]	composite z-score (Torsin-1A (Homo sapiens) [8])	composite z-score (Torsin-1A (Homo sapiens) [9])	composite z-score [10]	z-score [11]	composite z-score [12]	z-score [13]	z-score [14]	z-score [15]	z-score [16]	z-score [17]	z-score [18]	z-score [19]	z-score [20]
CCOC(=O)[C@H](Cc1ccccc1)NC(=O)CCC1CC(OC(=O)NCCc2ccc(F)cc2)CC2(CCCC(COC(=O)NCCC(C)C)O2)O1 (stereo not given in full)	0.446	0.0118 (inactive)	-0.275 (inactive)	1.09 (inactive)	0.956 (inactive)	0.496	-0.183	0.0817	0.34	1.68	-0.15 (inactive)	0.145	-1.5 (inactive)	-0.302 (inactive)	0.005 (inactive)	0.0777 (inactive)	0.429	-0.0979 (inactive)	0.397 (inactive)	0.7
O=C1[C@H]2[C@H]3[C@H](O)[C@H](O)CC(=NOC[C@@H](O)COCc4ccco4)[C@@H]3CC[C@H]2C(=O)N1c1cccc(Oc2ccccc2)c1	-0.403	-0.578 (inactive)	0.626 (inactive)	-1.02 (inactive)	-0.009 (inactive)	0.707	-0.0986	0.419	0.94	0.537	-1.26 (inactive)	-0.247	2.27 (inactive)	0.802 (inactive)	1.39 (inactive)	0.157 (inactive)	-0.664	2.2 (inactive)	1.32 (inactive)	0.425
C[C@H]1CC[C@H]2C(=O)O[C@H](CO)CN2[C@@H]1c1ccc(Br)cc1	0.0217	-0.98 (inactive)	-1.38 (inactive)	-0.557 (inactive)	-0.816 (inactive)	0.0279	-0.202	0.345	-0.363	-0.0013	-0.0016 (inactive)	0.0012	1.51 (inactive)	0.939 (inactive)	0.0454 (inactive)	0.49 (inactive)	-0.337	-0.431 (inactive)	-0.191 (inactive)	-0.489
CC(=O)OC[C@H]1O[C@H](CC=NO[C@H](C)c2cn([C@@H]3COC[C@H]3O)nn2)C=C[C@@H]1OC(C)=O	0.104	-0.29 (inactive)	-0.745 (inactive)	-0.724 (inactive)	-0.538 (inactive)	0.182	-0.0494	-0.0469	-0.108	0.165	-0.676 (inactive)	-0.27	-0.279 (inactive)	-1.7 (inactive)	-0.115 (inactive)	-1.7 (inactive)	1.22	-1.01 (inactive)	0.127 (inactive)	0.0052
CC(=O)OC[C@H]1O[C@H](CC=NOC(C)CN2CCCc3nc(C)c(C)cc32)C=C[C@@H]1OC(C)=O (stereo not given in full)	0.417	0.169 (inactive)	0.649 (inactive)	-0.961 (inactive)	0.0009 (inactive)	-0.0656	-0.0221	1.19	-0.0919	1.1	0.134 (inactive)	-0.0222	1.3 (inactive)	0.674 (inactive)	0.594 (inactive)	0.588 (inactive)	-0.597	-2.12 (inactive)	-2.2 (inactive)	-0.898
